Records with an inconclusive call do not appear. Activity calls are given as the source filed them. Rule for the calls, unless noted: active = hit-call score of the fitted dose curve at least 0.9, where 1 is the maximum; inconclusive = response in the unintended direction; inactive = score below 0.9.
Assays:
[1] = read-out: sulfotransferase (SULT2A), SULT2A1 (gene 6822); test: CLD_SULT2A_24hr: CellzDirect (CLD) Gene Expression Assay for sulfotransferase (SULT2A) at 24 hours (AID 2283694);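 for AC50: potency for increased SULT2A1 mRNA level as induction over DMSO baseline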
Method in brief: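 Primary human hepatocytes from two donor preparations were dosed daily with fresh solutions, vehicle 0.2% DMSO. At 24 h, lysates went to quantitative nuclease protection (qNPA) with S1 digestion and chemiluminescent readout. Cytotoxicity was annotated from phase-contrast morphology.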

[2] = read-out: glucuronosyltransferase (UGT1A1), UGT1A1 (gene 54658); test: CLD_UGT1A1_24hr: CellzDirect (CLD) Gene Expression Assay for glucuronosyltransferase (UGT1A1) at 24 hours (AID 2283696)
Method in brief: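 Primary human hepatocytes from two donor preparations were dosed (0.2% DMSO vehicle) and harvested at 24 h; UGT1A1 mRNA induction was quantified by chemiluminescent qNPA, fitted as gain relative to DMSO.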

[3] = read-out: ABC Transporter (ABCB11), ABCB11 (gene 8647); test: CLD_ABCB11_48hr: CellzDirect (CLD) Gene Expression Assay for ABC Transporter (ABCB11) at 48 hours (AID 2283697)
Method in brief: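 Primary human hepatocytes from two donor preparations dosed daily for two days at multiple concentrations; 0.2% DMSO vehicle. ABCB11 mRNA at 48 h by quantitative nuclease protection assay, chemiluminescence; fitted for induction versus DMSO.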

[4] = read-out: Cytochrome P450 2B6 (Homo sapiens) (UniProt P20813); test: CLD_CYP2B6_48hr: CellzDirect (CLD) Gene Expression Assay for xenobiotic metabolism (CYP2B6) at 48 hours (AID 2283699);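 note: actives raise transcript level above DMSO so potency reflects induction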
Method in brief: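 Primary human hepatocytes dosed daily for two days over multiple concentrations, 0.2% DMSO vehicle; CYP2B6 mRNA quantified at 48 h by qNPA chemiluminescence. Induction fitted as gain of signal versus DMSO; cytotoxicity annotated by morphology.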

[5] = read-out: Cytochrome P450 2C9 (Homo sapiens) (UniProt P11712); test: CLD_CYP2C9_48hr: CellzDirect (CLD) Gene Expression Assay for xenobiotic metabolism (CYP2C9) at 48 hours (AID 2283701; active = hit-call score of the fitted dose curve at least 0.9, where 1 is the maximum; inactive = score below 0.9)
Method in brief: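 Primary human hepatocytes (two donor preparations) dosed daily for two days with test chemicals, 0.2% DMSO vehicle; harvested at 48 h. mRNA induction quantified by qNPA chemiluminescence, fitted for gain of signal against DMSO baseline; cytotoxicity annotated from phase-contrast morphology.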

[6] = read-out: xenobiotic metabolism (CYP1A2), CYP1A2 (gene 1544); test: CLD_CYP1A2_48hr: CellzDirect (CLD) Gene Expression Assay for xenobiotic metabolism (CYP1A2) at 48 hours (AID 2283703)
Method in brief: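 Primary human hepatocytes from two donor preparations were dosed daily for two days at multiple concentrations in 0.2% DMSO vehicle. CYP1A2 mRNA was measured at 48 hours by chemiluminescent quantitative nuclease protection assay, with gain of signal fitted versus DMSO and cytotoxicity annotated from morphology.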

[7] = read-out: Broad substrate specificity ATP-binding cassette transporter ABCG2 (Homo sapiens) (UniProt Q9UNQ0); test: CLD_ABCG2_48hr: CellzDirect (CLD) Gene Expression Assay for ABC Transporter (ABCG2) at 48 hours (AID 2283704)
Method in brief: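 Primary human hepatocytes from two donors, dosed daily for 2 days, 0.2% DMSO vehicle, several concentrations. ABCG2 mRNA at 48 h by qNPA chemiluminescence, gain fitted versus DMSO; cytotoxicity flagged by morphology.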

[8] = read-out: xenobiotic metabolism (CYP1A1), CYP1A1 (gene 1543); test: CLD_CYP1A1_48hr: CellzDirect (CLD) Gene Expression Assay for xenobiotic metabolism (CYP1A1) at 48 hours (AID 2283705)
Method in brief: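 Primary human hepatocytes from two donors dosed daily for two days at multiple concentrations, 0.2% DMSO vehicle; CYP1A1 mRNA induction at 48 h by qNPA chemiluminescence. Cytotoxicity noted by phase-contrast morphology.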

[9] = read-out: alkyl and aryl transferase (GSTA2), GSTA2 (gene 2939); test: CLD_GSTA2_48hr: CellzDirect (CLD) Gene Expression Assay for alkyl and aryl transferase (GSTA2) at 48 hours (AID 2283708);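 note: active means mRNA induction above DMSO vehicle baseline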
Method in brief: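 Primary human hepatocytes dosed daily for two days (0.2% DMSO vehicle), harvested at 48 h. GSTA2 mRNA induction measured by quantitative nuclease protection assay with chemiluminescent imaging, fitted for gain of signal relative to DMSO.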

[10] = read-out: sulfotransferase (SULT2A), SULT2A1 (gene 6822); test: CLD_SULT2A_48hr: CellzDirect (CLD) Gene Expression Assay for sulfotransferase (SULT2A) at 48 hours (AID 2283710);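 note: hits raise SULT2A1 transcript above the 0.2% DMSO vehicle baseline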
Method in brief: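 Primary human hepatocytes (two donor preparations) dosed daily for two days with chemicals at multiple concentrations, vehicle 0.2% DMSO; SULT2A1 mRNA induction at 48 h by quantitative nuclease protection assay, chemiluminescent read-out, fitted for gain of signal versus DMSO.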

[11] = read-out: HMG-CoA synthase (HMGCS2), HMGCS2 (gene 3158); test: CLD_HMGCS2_48hr: CellzDirect (CLD) Gene Expression Assay for HMG-CoA synthase (HMGCS2) at 48 hours (AID 2283711)
Method in brief: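 Primary human hepatocytes from two donors dosed daily for two days, 0.2% DMSO vehicle. HMGCS2 mRNA measured 48 h after dosing by quantitative nuclease protection assay with chemiluminescent read-out; induction fitted relative to DMSO, cytotoxicity flagged by microscopy.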

[12] = STM_H9_OrnithineISnorm_perc: Stemina devTOX quickPredict H9 human embryonic stem cell (hESC)-based Assay for Ornithine (ORN) Metabolite Biomarker, Normalized (AID 2283712; active = hit-call score of the fitted dose curve at least 0.9, where 1 is the maximum; inactive = score below 0.9;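 note: ornithine released into spent medium during last day measured by mass spectrometry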)
Method in brief: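 H9 human embryonic stem cells kept pluripotent receive test chemical over 72 h, refreshed daily by media exchange. Media from the closing 24 h is deproteinized and analysed by UPLC-HRMS on an amide column; ornithine signal is scaled to labelled standard and vehicle.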

[13] = STM_H9_CystineISnorm_perc: Stemina devTOX quickPredict H9 human embryonic stem cell (hESC)-based Assay for Cystine (CYSS) Metabolite Biomarker, Normalized (AID 2283713; active = hit-call score of the fitted dose curve at least 0.9, where 1 is the maximum; inactive = score below 0.9)
Method in brief: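 H9 hESC, pluripotent; compound 72h, re-dosed q24h with medium change. Last-24h medium → 40% acetonitrile deproteinization → UPLC-HRMS. CYSS area / C13-CYSS standard, then % of 0.1% DMSO median.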

[14] = STM_H9_OrnCyssISnorm_ratio: Stemina devTOX quickPredict H9 human embryonic stem cell (hESC)-based Assay for Ornithine (ORN):Cystine (CYSS) Ratio (AID 2283714)
Method in brief: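 Steps: H9 hESCs in pluripotent state dosed 72h, medium plus compound renewed every 24h; conditioned medium from the final 24h deproteinized in 40% acetonitrile; ORN and CYSS quantified by UPLC-HRMS with C13 spike-ins; ratio relative to vehicle.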

[15] = Tanguay_ZF_120hpf_ActivityScore_legacy: (Legacy) Oregon State University Tanguay Lab 120 Hour Post-fertilization zebrafish Assay Score for Activity (AID 2283742);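 for AC50: dechorionated Tropical 5D wild-type zebrafish embryos held singly per well; static exposure from 6 hpf until 120 hpf at 28 °C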
Method in brief: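 Embryos are staged, enzymatically dechorionated at 4 hpf, placed individually at 6 hpf, then held in test chemical (0.64% DMSO) at 28C until 120 hpf. Mortality and malformations are scored by brightfield, with non-mortality endpoints skipped for dead embryos.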

[16] = read-out: glucuronosyltransferase (UGT1A1), UGT1A1 (gene 54658); test: CLD_UGT1A1_48hr: CellzDirect (CLD) Gene Expression Assay for glucuronosyltransferase (UGT1A1) at 48 hours (AID 2283709);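 note: actives increase expression relative to DMSO so potency refers to induction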
Method in brief: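 Human primary hepatocytes dosed daily for two days (0.2% DMSO vehicle), harvested at 48 h. UGT1A1 mRNA induction measured by quantitative nuclease protection assay with chemiluminescence; gain of signal versus DMSO; cytotoxicity flagged from morphology.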

[17] = CEETOX_H295R_MTT_cell_viability: Viability Assessment in the CeeTox HT-H295R MTT Assay (AID 2283718; active = hit-call score of the fitted dose curve at least 0.9, where 1 is the maximum; inactive = score below 0.9)
Method in brief: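 MTT reduction (0.5 mg/ml, 4 h at 37 C; absorbance at 570 and 650 nm) gave viability as background-corrected percent change versus controls. H295R cells had 48 h forskolin (10 uM) prestimulation, then 48 h chemical exposure at 0.1% DMSO.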

[18] = read-out: organic anion transporter (SLCO1B1), SLCO1B1 (gene 10599); test: CLD_SLCO1B1_48hr: CellzDirect (CLD) Gene Expression Assay for organic anion transporter (SLCO1B1) at 48 hours (AID 2283707)
Method in brief: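 Primary human hepatocytes from two donor preparations dosed daily for two days with multiple concentrations, 0.2% DMSO vehicle. SLCO1B1 mRNA at 48 h by quantitative nuclease protection assay, chemiluminescence; gain-of-signal fitted versus DMSO.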

[19] = read-out: ABC Transporter (ABCB1), ABCB1 (gene 5243); test: CLD_ABCB1_48hr: CellzDirect (CLD) Gene Expression Assay for ABC Transporter (ABCB1) at 48 hours (AID 2283695)
Method in brief: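 Primary human hepatocytes from two donor preparations dosed daily on two consecutive days with 0.2% DMSO vehicle. Harvest at 48 h. ABCB1 mRNA quantified by qNPA with chemiluminescence and fitted for gain of signal versus DMSO.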

[20] = CLD_ACTIN_48hr: CellzDirect (CLD) Gene Expression Assay for Baseline Control (Actin) at 48 hours (AID 2283702)
Method in brief: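 Primary human hepatocytes (two donor preparations) dosed daily for two days with ToxCast chemicals at multiple concentrations versus 0.2% DMSO vehicle; harvested at 48 h. Actin mRNA measured as a background control by quantitative nuclease protection assay with chemiluminescence.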

Measured: AC50

Broad substrate specificity ATP-binding cassette transporter ABCG2 (Homo sapiens), sequence (Q9UNQ0 whole entry, looked up): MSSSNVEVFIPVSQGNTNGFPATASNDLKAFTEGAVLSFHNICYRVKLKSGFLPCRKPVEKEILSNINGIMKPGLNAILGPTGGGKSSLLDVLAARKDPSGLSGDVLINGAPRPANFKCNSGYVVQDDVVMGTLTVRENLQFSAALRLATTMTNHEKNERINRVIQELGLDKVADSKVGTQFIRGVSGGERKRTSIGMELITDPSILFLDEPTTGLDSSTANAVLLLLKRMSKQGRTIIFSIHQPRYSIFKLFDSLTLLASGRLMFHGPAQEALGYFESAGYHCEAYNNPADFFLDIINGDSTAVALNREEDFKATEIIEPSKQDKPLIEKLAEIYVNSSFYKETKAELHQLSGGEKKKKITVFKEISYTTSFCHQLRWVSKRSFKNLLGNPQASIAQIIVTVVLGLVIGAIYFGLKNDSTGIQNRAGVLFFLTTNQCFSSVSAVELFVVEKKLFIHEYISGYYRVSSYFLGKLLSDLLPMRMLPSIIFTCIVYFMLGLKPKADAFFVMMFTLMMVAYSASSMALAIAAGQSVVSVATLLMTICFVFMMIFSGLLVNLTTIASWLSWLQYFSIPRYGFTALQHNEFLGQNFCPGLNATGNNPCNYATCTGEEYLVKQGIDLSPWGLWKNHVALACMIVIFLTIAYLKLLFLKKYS

C#CCOS(=O)OC1CCCCC1Oc1ccc(C(C)(C)C)cc1 (centres undefined)
inactive: [1] | [2] | [3] | [5] | [7] | [8] | [9] | [10] | [11] | [15]
active: [4] 2 µM | [6] 3.47 µM | [12] 3.33 µM | [13] 2.42 µM | [14] 2.89 µM

C=CC1(C)OC(=O)N(c2cc(Cl)cc(Cl)c2)C1=O (centres undefined)
inactive: [1] | [2] | [4] | [7] | [8] | [9] | [16] | [10] | [12] | [13] | [14] | [17] | [15]
active: [6] 0.966 µM

CC(C)Oc1cc(-n2nc(C(C)(C)C)oc2=O)c(Cl)cc1Cl
active: [4] 2.67 µM | [6] 6.1 µM | [8] 4.01 µM | [10] 2.92 µM
inactive: [1] | [5] | [7] | [9] | [16] | [17] | [15]

COc1ccc(C(c2ccc(OC)cc2)C(Cl)(Cl)Cl)cc1
active: [2] 20 µM | [4] 6.44 µM | [6] 8.31 µM | [8] 20 µM | [16] 8.36 µM
inactive: [1] | [5] | [10] | [12] | [13] | [14] | [15]

CCNc1nc(Cl)nc(NC(C)C)n1
inactive: [1] | [5] | [18] | [9] | [10] | [17] | [15]
active: [4] 3.97 µM | [6] 10.2 µM | [8] 20 µM | [16] 9.63 µM | [12] 0.12 µM | [13] 42.3 µM | [14] 50 µM

CC(C)(C)c1ccc(CSc2cnn(C(C)(C)C)c(=O)c2Cl)cc1
active: [1] 20 µM | [12] 0.0663 µM | [13] 0.171 µM | [14] 0.091 µM | [15] 40.3 µM
inactive: [19] | [3] | [4] | [5] | [20] | [6] | [7] | [8] | [18] | [9] | [16] | [10] | [11]

O=C(O)COc1nc(Cl)c(Cl)cc1Cl
inactive: [1] | [4] | [5] | [6] | [7] | [8] | [16] | [11] | [15]

CC(C)C1(C)N=C(c2nc3ccccc3cc2C(=O)O)NC1=O (centres undefined)
inactive: [2]

Source: PubChem BioAssay (EPA / NIEHS)
